Consider 25 molecules from ChEMBL document CHEMBL3433997, “St. Jude Leishmania screening dataset” (2016).

This experiment deals with Solute carrier family 2, facilitated glucose transporter member 1 (Homo sapiens) (UniProt P11166). In words: ST_JUDE_LEISH: Cytotoxicity at 2uM final concentration against transgenic Leishmania Mexicana promastigotes LmGLUT1 that are glucose transport deficient and complemented with the human glucose transporter GLUT1. Activity is measured by DNA content using SYBR green in vitro. The class given is functional.
Solute carrier family 2, facilitated glucose transporter member 1 (Homo sapiens), sequence (P11166 whole entry): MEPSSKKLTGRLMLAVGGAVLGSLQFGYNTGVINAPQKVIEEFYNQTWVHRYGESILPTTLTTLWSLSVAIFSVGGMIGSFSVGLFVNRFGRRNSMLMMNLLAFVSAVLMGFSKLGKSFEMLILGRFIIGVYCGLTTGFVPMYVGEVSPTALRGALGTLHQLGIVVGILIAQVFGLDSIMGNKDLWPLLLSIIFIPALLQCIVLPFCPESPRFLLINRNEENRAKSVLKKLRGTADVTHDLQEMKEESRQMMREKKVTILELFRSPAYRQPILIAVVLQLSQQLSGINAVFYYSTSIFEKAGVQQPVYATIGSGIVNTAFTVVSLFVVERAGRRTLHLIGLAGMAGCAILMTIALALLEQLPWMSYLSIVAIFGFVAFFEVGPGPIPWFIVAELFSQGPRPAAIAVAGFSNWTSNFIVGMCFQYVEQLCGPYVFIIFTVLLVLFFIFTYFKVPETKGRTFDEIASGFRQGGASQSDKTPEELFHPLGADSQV
In the case of `Cc1cccc2nc(-c3ccc(-c4ccc(NC(=O)NCc5cccc(F)c5)cc4)cc3)[nH]c12`, the inhibition stood at 11.4%. For the molecule `Cc1cccc2nc(-c3ccc(-c4cccc(CN5CCC(CO)CC5)c4)s3)[nH]c12`, the inhibition was determined as 1.48%. Regarding `O=C(O)CNCC(O)c1ccccc1` (stereo not given), the inhibition was found to be 0.32%. Turning to `Cc1cc(CN2CCC(Nc3ncc(-c4ccsc4)c4nc(C(F)(F)F)ccc34)CC2)no1`, the inhibition was 5.49%.

For `CCCCN(Cc1cnccc1-c1ccc(Br)cc1)c1ccc(C(O)(C(F)(F)F)C(F)(F)F)cc1`, the inhibition worked out at 3.94%. As to `Oc1cc(NC[C@H]2CCC[C@@H]2NCc2cc(Br)cc(Br)c2)nc2ccccc12`, the inhibition came out at 2.99%.

Take `CCOC(=O)c1nc(-c2cc(Cl)nc(Cl)c2)[nH]c1NC(=S)NCc1ccc(NS(C)(=O)=O)cc1`: the inhibition was -2.02%. To `CCN(CC)CCOC(=O)c1ccc(NC(=O)c2cc(-c3ccc(C)cc3)nc3ccccc23)cc1` belongs 1.71%.

On to `O=C(Nc1ccc(-c2csc(-c3nc4ccccc4[nH]3)c2)cc1)Nc1ccc(F)c(F)c1F`, for which the inhibition was 0.67%.

In the case of `COc1ccc(Nc2nccc(N3CCC(NC(=O)Nc4cccc(OC)c4)C3)n2)cc1` (stereo not given), the inhibition stood at 0.29%. As for `CCCCNCc1ccc(-c2nc(CN(CCCn3ccnc3)C(=O)Nc3ccc(CC)cc3)cs2)cc1`, the inhibition turned out to be 7.74%. Regarding `CCn1c(C)cc(C=C2SC(=Nc3ccccc3)NC2=O)c1C`, the inhibition was found to be 6.88%. To `Cc1[nH]c2ccc(-c3ccc(N(C)C)cc3)cc2c(=O)c1Cl` belongs 2.49%; to `CCN1C(=O)C(CC(=O)Nc2cccc(Cl)c2)N(Cc2ccc(OC)c(OC)c2)C1=S` (stereo not given), 0.59%; to `Oc1cc(Nc2ccnc3cc(I)ccc23)c(F)cc1Cl`, 6.52%. Regarding `CC(=O)NCC(=O)NC1=NC(=N)N(OCc2ccc3ccccc3c2)C(C)(C)N1`, the inhibition is 2.26%. Turning to `CN(C)c1cccc(-c2cnc3ccc(NCc4cccc(Cl)c4)nn23)c1`, the inhibition came to 1.27%. With `COc1ccc(C=NN=c2cc(C)[nH]c3ccccc23)c2ccccc12`, the inhibition is 8.8%. For `CCCc1cc(Cc2cnc(N)nc2N)cc(OC)c1OC` the value was 0.14%; for `CCC(=O)N[C@@H]1CN[C@@H](C#Cc2cc3c(Nc4ccc(OCc5cccc(F)c5)c(Cl)c4)ncnc3s2)C1`, 2.02%.

For the molecule `CC(C)(CNCc1cc(Cl)cc(Cl)c1)c1nc(-c2ccnc(N)n2)c(-c2ccc(Cl)c(O)c2)[nH]1`, the inhibition was -0.09%. As to `COc1ccc(C2CC(=O)C3=C(C2)NC(C)=C(C(=O)OC2CCCC2)C3c2cccc(O)c2)cc1OC` (stereo not given), the inhibition was determined as 4.21%. Regarding `Cc1ccc2c(=O)cc(CCc3cccc(F)c3F)n(CC(=O)N(Cc3ccc(-c4ccc(C(F)(F)F)cc4)cc3)C3CCN(C)CC3)c2n1`, the inhibition came to 2%. With `c1cncc(-c2cc(N3CCCCC3)nc(-c3ccncc3)n2)c1`, the inhibition is 8.22%. Regarding `O=S(=O)(c1cccc(C(F)(F)F)c1)N1CCC(CO)(Cc2cccc(C(F)(F)F)c2)CC1`, the inhibition worked out at 9.13%.
